Results published in PubChem BioAssay (NCATS).
Results filed as inconclusive are left out. Activity calls are given as the source filed them. Unless noted, how the calls were made is not given here.

Tests used:
[1] = qHTS profiling of the MIPE4 collection as inhibitors of Plasmodium falciparum (3D7) proliferation (AID 743344);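 further: scaled between DMSO vehicle wells and 0.29 µM artemisinin as full inhibition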; conditions: P. falciparum 3D7 in erythrocytes, SYBR Green DNA fluorescence, 72 h; at 28.5 µM unless noted
Summary of the method: (§1)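 Erythrocytes infected with P. falciparum (0.3% parasitemia, 2.5% hematocrit) incubated with compounds 72 h at 37 C, 5% CO2. Lysis with saponin/Triton buffer containing SYBR Green I, overnight at room temperature in the dark; DNA fluorescence (485/535 nm) normalised to 0.29 uM artemisinin and DMSO.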

[2] = qHTS profiling of the MIPE4 collection as inhibitors of Plasmodium falciparum (DD2) proliferation (AID 743345); conditions: P. falciparum Dd2 in erythrocytes, SYBR Green DNA, 72 h; at 28.5 µM unless noted
Summary of the method: as §1

[3] = qHTS profiling of the MIPE4 collection as inhibitors of Plasmodium falciparum (DD2) proliferation (Rep 2) (AID 743346); conditions: P. falciparum Dd2 in erythrocytes, SYBR Green DNA, 72 h; at 28.5 µM unless noted
Summary of the method: as §1

[4] = qHTS profiling of the MIPE4 collection as inhibitors of Plasmodium falciparum (HB3) proliferation (AID 743347);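 further: plate controls were DMSO vehicle wells for no effect and artemisinin wells for full effect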; conditions: P. falciparum HB3 in erythrocytes, SYBR Green DNA, 72 h; at 28.5 µM unless noted
Summary of the method: as §1

[5] = High-throughput drug toxicity screening in the BPDCN cell line Gen2.2 (AID 1224824); conditions: Gen2.2 BPDCN cells; at 45.8 µM (top of the series) unless noted;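 further: cells exposed to compounds for 48 h before reading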
Summary of the method: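 Gen2.2 cells (500/well) in phenol red-free RPMI with 10% FBS were exposed to compounds for 48 h at 37 °C, 5% CO2. Viability was read by CellTiter-Glo luminescence and normalized to DMSO (100%) and 9.2 uM bortezomib (0%).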

[6] = qHTS assay for measurement of the activity of small molecule inhibitors on Zika virus induced Caspase-3 activity in human iPSC derived neural progenitor cells (hNPCs) (AID 1224857; active means well fitted curve in the direction sought with a large enough effect; an effect the other way counts as inactive or inconclusive; further: nearly all actives have a fitted effect of over 65% in size; further: potency means the concentration at half of the fitted maximal effect)
Summary of the method: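 Values are percent inhibition of virus-induced caspase-3/7 signal, scaled between uninfected cells and ZIKV-infected cells. Infection used 2 FFU/cell for 6 h after 1 h compound exposure.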

[7] = qHTS assay for measurement of the activity of small molecule inhibitors on Zika virus induced Caspase-3 activity in human astrocytoma cells (AID 1224859; active means well fitted curve in the direction sought with a large enough effect; an effect the other way counts as inactive or inconclusive; further: potency means the concentration at half of the fitted maximal effect)
Summary of the method: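 Compound added 1 h pre-infection; ZIKV 2 FFU/cell on SNB-19 cells, 6 h, 37 C/5% CO2. Caspase-Glo 3/7 luminescence; values as % inhibition of ZIKV-induced caspase activity.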

[8] = qHTS Screen of the MIPE 4.0 Collection Against Ewings Sarcoma (TC71) (AID 1259253; active means well fitted curve in the direction sought with a large enough effect; an effect the other way counts as inactive or inconclusive; further: nearly all actives have a fitted effect of over 40% in size; further: potency means the concentration at half of the fitted maximal effect)
Summary of the method: (§2)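 Dose series incubated 48 h with cells in RPMI plus 5% FBS, glutamine and penicillin/streptomycin; cell viability then quantified via CellTiter-Glo.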

[9] = qHTS Screen of the MIPE 4.0 Collection Against Ewings Sarcoma (EW8) (AID 1259255; active means well fitted curve in the direction sought with a large enough effect; an effect the other way counts as inactive or inconclusive; further: nearly all actives have a fitted effect of over 35% in size; further: potency means the concentration at half of the fitted maximal effect;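 on viability: 100% = DMSO-treated cells and 0% = medium-only wells without cells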)
Summary of the method: as §2

[10] = qHTS Screen of the MIPE 4.0 Collection Against Ewings Sarcoma (TC32) (AID 1259256; active means well fitted curve in the direction sought with a large enough effect; an effect the other way counts as inactive or inconclusive; further: nearly all actives have a fitted effect of over 45% in size; further: potency means the concentration at half of the fitted maximal effect)
Summary of the method: as §2

[11] = qHTS Screen of the MIPE 4.0 Collection Against Ewings Sarcoma (RDES) (AID 1259252; active means well fitted curve in the direction sought with a large enough effect; an effect the other way counts as inactive or inconclusive; further: nearly all actives have a fitted effect of over 35% in size; further: potency means the concentration at half of the fitted maximal effect)
Summary of the method: as §2

[12] = qHTS profiling for inhibitors of Plasmodium falciparum (DD2) proliferation (AID 743323); conditions: lower = more inhibition; at 28.7 µM (top of the series) unless noted
Summary of the method: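 1536-well qHTS; infected RBCs 0.3% parasitemia/2.5% Hct final; cpd 72 h 37 C 5% CO2; lysis buffer + SYBR Green I, o/n RT dark; FI 485/535; norm. to 0.29 uM artemisinin and DMSO, plate-stack corrected.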

[13] = qHTS profiling for inhibitors of Plasmodium falciparum (HB3) proliferation (AID 743324; active means well fitted curve in the direction sought with a large enough effect; an effect the other way counts as inactive or inconclusive;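 further: 100% = DMSO vehicle wells and 0% = artemisinin-treated control wells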); conditions: Plasmodium falciparum HB3 blood-stage proliferation; at 28.7 µM (top of the series) unless noted
Summary of the method: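 P. falciparum HB3 grown in erythrocytes (0.3% parasitemia, 2.5% hematocrit final) with compound for 72 h at 37 C, 5% CO2. Parasite DNA detected by SYBR Green after saponin/triton lysis overnight; normalized to 0.29 uM artemisinin and DMSO.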

[14] = Identifying Small Molecule Inhibitors of Pancreatic Cancer Stem Cells (A278, Adherent) (AID 1259361; active means well fitted curve in the direction sought with a large enough effect; an effect the other way counts as inactive or inconclusive; further: nearly all actives have a fitted effect of over 35% in size)
Summary of the method: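 Endpoint: ATP-based luminescence, 48 h drug exposure. Bortezomib at 9.2 uM final as full-kill control; DMSO vehicle as negative control; activity normalized between vehicle and cell-free wells.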

[15] = Identifying Small Molecule Inhibitors of Pancreatic Cancer Stem Cells (A2780, Spheroid) (AID 1259357; active means well fitted curve in the direction sought with a large enough effect; an effect the other way counts as inactive or inconclusive;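 further: spheroids pre-formed over 14 days in stem cell medium on hydrogel; compound exposure lasted 48 h before the ATP luminescence read; 100% = DMSO treated cells and 0% = wells without cells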); conditions: Potency: A2780 spheroid viability
Summary of the method: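 Pre-formed 14-day tumor spheroids or adherent cells dosed and incubated 48 h, 37C, 5% CO2. Viability assessed by CellTiter-Glo.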

[16] = Identifying Small Molecule Inhibitors of Pancreatic Cancer Stem Cells (Panc1, Spheroid) (AID 1259359; active means well fitted curve in the direction sought with a large enough effect; an effect the other way counts as inactive or inconclusive;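 further: compound exposure lasted 48 h before reading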)
Summary of the method: (§3)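 After a 4 h attachment period, compounds were pinned into wells and cultures held 48 h under standard incubator conditions. Viability was then measured as CellTiter-Glo luminescence following 10 min at room temperature.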

[17] = Identifying Small Molecule Inhibitors of Pancreatic Cancer Stem Cells (Panc1, Adherent) (AID 1259362; active means well fitted curve in the direction sought with a large enough effect; an effect the other way counts as inactive or inconclusive; further: potency means the concentration at half of the fitted maximal effect); conditions: Potency: viability
Summary of the method: as §3

| Structure (SMILES) | parasite growth, % of DMSO control [1] [%] | parasite growth remaining, % of DMSO control (lower = more inhibition) [2] [%] | parasite growth, % of control (lower = inhibition) [3] [%] | growth, % of control [4] [%] | cell viability, % of control (lower = more cytotoxic) [5] [%] | Potency [6] | Potency [7] | Potency [8] | Potency [9] | Potency [10] | Potency [11] | activity, percent of control [12] [%] | remaining proliferation (% of control), lower = more inhibition [13] [%] | IC50 (viability decrease) [14] | Potency [15] | Potency [16] | Potency [17] |
| --- | --- | --- | --- | --- | --- | --- | --- | --- | --- | --- | --- | --- | --- | --- | --- | --- | --- |
| O=C(c1ccc(C=Cc2n[nH]c3ccccc23)cc1)N1CCNCC1 | 22.1 | 31.2 | 22.9 | 6.97 | 57.2 | inactive | inactive | 1.66 µM (active) | 0.662 µM (active) | 0.743 µM (active) |  |  |  |  |  |  |  |
| c1cc(OCCN2CCCCC2)cc(-c2n[nH]c3ccc(-c4ncn[nH]4)cc23)c1 | 8.07 | 9.76 | 9.96 | 3.58 | 107 | inactive |  | 23.5 µM (active) |  |  | 10.5 µM (active) |  |  |  |  |  |  |
| CCCCc1ccc(NS(=O)(=O)c2ccc(C)c(C(=O)N3CCN(c4cccc(C)c4C)CC3)c2)cc1 | 232 | 99.3 | 59.2 | 257 | 425 | inactive | inactive | 20.9 µM (active) |  |  | inactive | 96.6 | 92.7 |  |  |  |  |
| C[C@@H]1CCO[C@H]2Cn3cc(C(=O)NCc4ccc(F)cc4F)c(=O)c(O)c3C(=O)N12 | 55 | 53.9 | 38.3 | 62.8 | 58.3 | inactive | inactive | 13.2 µM (active) |  |  |  |  |  |  |  |  |  |
| O=C(Nc1ccc(OC(F)(F)F)cc1)c1sccc1NCc1ccnc2ccccc12 | 57 | 85.7 | 82.6 | 67.5 | 42.4 | 5.9 µM (active) | 6.62 µM (active) | 16.6 µM (active) | 18.7 µM (active) | 18.7 µM (active) |  | 75.1 | 58.1 | 20.9 µM (active) |  |  |  |
| CN(C)N=Nc1nc[nH]c1C(N)=O | 86.1 |  |  | 61.9 | 123 | inactive | inactive |  | inactive | inactive | 18.7 µM (active) |  |  |  |  |  |  |
| CN1CCC[C@H]1CCO[C@](C)(c1ccccc1)c1ccc(Cl)cc1 | 12.4 | 13.4 | 23.9 | 10.3 | 77.3 | inactive | inactive |  |  |  | 20.9 µM (active) |  |  |  |  |  |  |
| CC1=C(C(=O)Nc2cc3cn[nH]c3cc2F)C(c2ccc(C(F)(F)F)cc2)CC(=O)N1 (centres undefined) | 5.13 | 8.5 | 7.16 | 5.72 | 88.7 | inactive | inactive |  | inactive | inactive | 1.48 µM (active) |  |  |  |  |  |  |
| Nc1ncnc2c1c(-c1cccc(OCc3ccccc3)c1)cn2C1CC(CN2CCC2)C1 (centres undefined) | 31.5 | 30.5 | 21.6 | 12.8 | 26.4 | inactive | inactive |  |  | 4.69 µM (active) | 20.9 µM (active) |  |  |  |  |  |  |
| CC(=O)Nc1cccc(-n2c(=O)n(C3CC3)c(=O)c3c(Nc4ccc(I)cc4F)n(C)c(=O)c(C)c32)c1 | 5.62 |  |  | 2.56 | 11.2 | inactive | inactive |  |  | 23.5 µM (active) | 20.9 µM (active) | -0.291 | -0.298 |  | inactive |  |  |
| CCCCC(F)(F)[C@@]1(O)CC[C@H]2[C@H](CC(=O)[C@@H]2CCCCCCC(=O)O)O1 | 77.3 | 99.5 | 70.3 | 83 | 92.5 |  | inactive | 2.96 µM (active) |  | 2.96 µM (active) | 2.64 µM (active) |  |  |  |  |  |  |
| O=C(Nc1cccc2c(=O)cc(-c3nn[nH]n3)oc12)c1ccc(OCCCCc2ccccc2)cc1 | 8.12 | 31.5 | 15.1 | 7.59 | 51.3 | inactive | inactive | 18.7 µM (active) |  | 18.7 µM (active) | 16.6 µM (active) |  |  |  |  |  |  |
| Cc1cc(NC(=O)Nc2ccc(N(C)C)cc2)c2cc(F)cc(F)c2n1 | 9.65 | 46 | 10.9 | 10.1 | 149 |  | inactive | inactive | 26.4 µM (active) |  | inactive |  |  |  |  |  |  |
| COC(=O)[C@H](c1ccccc1Cl)N1CCc2sccc2C1 | 43.8 |  | 22.1 | 24.3 | 95.6 | inactive | inactive |  |  |  | inactive |  |  |  |  |  |  |
| COc1c(C)cnc(Cn2cnc3c(Cl)nc(N)nc32)c1C | 28.9 | 49.8 | 31.8 | 21.1 | 9.9 | inactive | inactive |  |  | 0.132 µM (active) | 0.187 µM (active) | 31.4 | 9.05 | 0.0935 µM (active) |  | inactive | 33.2 nM (active) |
| CCn1c(-c2nonc2N)nc2cncc(CNC3CCNCC3)c21 | 45.1 | 89.6 | 43.8 | 7.55 | 7.5 | inactive | inactive | inactive |  | 14.8 µM (active) | 11.8 µM (active) |  |  |  |  |  |  |
| COc1cc(F)c(C(C)C)cc1-c1ccc(C(F)(F)F)cc1CN1C(=O)O[C@H](c2cc(C(F)(F)F)cc(C(F)(F)F)c2)[C@@H]1C | 6.82 | 9.07 | 31.9 | 9.46 | 115 | inactive | inactive | 16.6 µM (active) | inactive |  | inactive |  |  |  |  |  |  |
| CC(C)(F)C[C@H](N[C@@H](c1ccc(-c2ccc(S(C)(=O)=O)cc2)cc1)C(F)(F)F)C(=O)NC1(C#N)CC1 | 56.4 | 64.3 | 61 | 68.4 | 153 | inactive | inactive |  | 16.6 µM (active) | 18.7 µM (active) | 18.7 µM (active) |  |  |  |  |  |  |
| COc1ccc(-c2cc(=O)c3c(O)cc(O[C@@H]4O[C@H](CO[C@@H]5O[C@@H](C)[C@H](O)[C@@H](O)[C@@H]5O)[C@@H](O)[C@H](O)[C@@H]4O)cc3o2)cc1O | 30.1 | 28.6 |  | 23.4 | 93 | inactive |  | 18.7 µM (active) |  | 26.4 µM (active) | 18.7 µM (active) |  |  |  |  |  |  |
| N#Cc1ccc(Oc2ccc3c(c2)COB3O)cc1 | 35.7 |  | 38.3 | 24.2 | 210 |  | inactive |  |  | inactive | inactive |  |  |  |  |  |  |
| CCC[C@H](Nc1nc(-c2ccc(NC(=O)NCC)c(OC)c2)ncc1C)c1cccnc1 | 4.72 | 7.78 | 20.1 | 4.28 | 9.57 | inactive | inactive | 0.0093 µM (active) |  | inactive | 0.0093 µM (active) |  |  |  |  |  |  |
| CCNC(=O)Nc1ccc(Oc2ncnc(N)c2C=NOC)cc1Cl | 71.9 | 81.9 | 67 | 50.6 | 52.6 | inactive | inactive | inactive | 8.33 µM (active) |  | 8.33 µM (active) |  |  |  |  |  |  |
